Experimental findings from PubChem BioAssay are described below.

Records with an inconclusive call do not appear. Calls of active or inactive are those of the source.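 How the source made its calls, unless noted: active means inhibition over a set limit, the all-compound mean plus 3 SD, in both replicate runs; inconclusive means over that limit in just one replicate run; inactive means at or under that limit in both runs.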

Assay [1] can be described thus: reducers of endogenous Her2 protein level, primary screen, SKBR3 breast tumor cells, AlphaScreen, ATP viability (AID 461;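 active means Her2 level under about 52% in both replicate screens, with viability over 70% of control, limit read from the data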;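 on Her2 level: lower value means less Her2 protein in the cells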;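 on viability: percent of carrier control wells set as 100% viability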). As to conditions: 18-24 h, measured here: SKBR3 viability, ATP luminescence, at 10 µM.
Assay [2] addresses Receptor tyrosine-protein kinase erbB-2 (Homo sapiens) (UniProt P04626). Described as above. As to conditions: 18-24 h, at 10 µM, stronger effect = lower value.
A short description of assay [3]: SK-BR-3 cell growth inhibitors, pilot screen, 24 h, human (AID 572;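 active means viability at or below 10% of carrier control in both of two separate runs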;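 further: compound exposure lasted between 18 and 24 h rather than exactly 24 h; 100% = carrier-treated control wells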). As to conditions: SK-BR-3 viability, CellTiter-Glo luminescence, at 10 µM, stronger effect = lower value.
The nature of assay [4]: HUVEC growth inhibition – cell-based, human, primary screen (AID 575;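 active means viability at or below 30% in both replicate assays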;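 further: 100% = median of untreated cell wells with 0.1% DMSO on each plate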). The settings on record: HUVEC proliferation, CellTiter-Glo luminescence, 72 h; at 10 µM; stronger effect = lower value.
A short description of assay [5]: growth inhibitors of H69AR lung tumor, primary screen, human, duplicate replicates (AID 580;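 active means viability at or under a set limit in both replicates, limit being median viability minus 3 SD, cut at about 48% in these data, passing the limit was not always enough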;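 further: 100% = mean luminescence of untreated wells and 0% = no signal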). As to conditions: H69AR lung tumor cells viability, ATP luminescence, 72 h; at 10 µM; stronger effect = lower value.
Assay [6] can be described thus: reversal of MRP1-mediated doxorubicin resistance, pilot screen, H69AR cells, doxorubicin co-treatment (AID 601;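 active means viability loss from added drug above about 55%, and viability with drug at most 40%, in both replicates, limit read from the data, passing the limit was not always enough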). As to conditions: CellTiter-Glo, 72 h, at 10 µM; for differential viability (reversal): stronger effect = higher value.
Assay [7] is described as follows: 384-well plate pilot, post-Golgi transport modulator project, inhibition of yeast transport mutant growth (AID 636; in the data active means inhibition above about 31%). As to conditions: absorbance 615 nm, about 18 h, stronger effect = higher value.
Assay [8] can be described thus: growth suppression of yeast trafficking mutant, preliminary HTS, modulators of trafficking downstream of Golgi apparatus project, 1536-format plate, OD 615 nm (AID 637; in the data active means inhibition above about 30%). The settings on record: yeast transport mutant growth, absorbance 615 nm, 18 h; stronger effect = higher value.
The nature of assay [9]: OD615 S. cerevisiae growth inhibition, permissive medium, pilot counter-assay, permissive growth control for S. cerevisiae lifespan shortening project (AID 705;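 active means growth inhibition above 25% in both replicates, a cutoff set 3 SD above the mean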). The settings on record: OD615, 24 h, at 10 µM, stronger effect = higher value.
A short description of assay [10]: Restrictive medium S. cerevisiae growth inhibition, OD615, pilot screen of yeast lifespan reduction project, restrictive growth control (AID 706;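 active means growth inhibition above a set limit, 3 SD over mean compound inhibition, in both replicates, cut at about 43% in these data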;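 further: modified DeaD lifespan yeast strain shifted to restrictive glucose medium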). As to conditions: OD615, 48 h, at 10 µM, stronger effect = higher value.
Assay [11] is described as follows: viability gain of MRP-1-high H69AR cells under doxorubicin, pilot screen, MRP-1 activator project, CellTiter-Glo, duplicate (AID 807;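 active means viability increase at or above a cutoff of the median across tested compounds plus 3 SD, cut at about 8.5% in these data, passing the limit was not always enough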;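 further: compound pretreatment 18-22 h then 72 h combined with doxorubicin; 0% = doxorubicin alone and 100% = vehicle without doxorubicin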). The settings on record: H69AR viability with doxorubicin, CellTiter-Glo luminescence; at 10 µM; stronger effect = higher value.
Assay [12] can be described thus: growth suppression of beta-catenin knockout HCT116, pilot screen, human colon tumor cells (AID 823;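 active means cell viability at or below a set limit in both duplicate runs, the limit being the all-compound median minus 4 SD, cut at about 23% in these data, passing the limit was not always enough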;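 further: 0% = wells killed by 20 µM Hyamine and 100% = untreated DMSO cell wells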). As to conditions: CellTiter-Glo, 60 h, at 10 µM, stronger effect = lower value.
A short description of assay [13]: growth suppression of PTEN-deleted HCT116, pilot screen, cell-based, HCT116 clonal line, CellTiter-Glo (AID 824;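 active means viability at or below 27.92% in each of two runs, the all-compound median minus 4 SD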;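 further: 0% = 20 µM Hyamine control and 100% = vehicle cell control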). As to conditions: 60 h, at 10 µM, stronger effect = lower value.
A short description of assay [14]: inhibitors of the yeast RAM network, pilot screen, dse1pr::URA3 reporter, 5-FOA selection (AID 869).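 Further: 0% = DMSO wells with no growth and 100% = 10 µM 1-NA-PP1 with full growth; RAM network block rescues cells from 5-FOA so hits raise OD615 growth.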 As to conditions: S. cerevisiae dse1pr::URA3 5-FOA growth, OD615, 2 d; at 10 µM; stronger effect = higher value; strain carries analog-sensitive mutant Cbk1 kinase.
The nature of assay [15]: RAM signaling pathway blockade in yeast – S. cerevisiae, Pdr1DBD-CYC8 efflux-inhibited sensitized strain, primary screen (AID 1298;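 active means RAM network inhibition above 8.4% in each of two replicates, 3 SD over the compound average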;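 further: 0% = DMSO untreated cells without growth and 100% = 10 µM 1-NA-PP1 full growth; higher means more yeast growth rescued from 5-FOA killing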). As to conditions: S. cerevisiae cbk1-as DSE1-URA3 strain, 5-FOA growth OD615, 2 d; at 50 µM; stronger effect = higher value.
Setting [16] is: H69AR cells + 2 uM doxorubicin, measured here: viability with 2 uM doxorubicin, stronger effect = lower value.
Setting [17] is: H69AR cells, compound alone cytotoxicity.

Chain of Receptor tyrosine-protein kinase erbB-2 (Homo sapiens) (P04626 whole entry, looked up): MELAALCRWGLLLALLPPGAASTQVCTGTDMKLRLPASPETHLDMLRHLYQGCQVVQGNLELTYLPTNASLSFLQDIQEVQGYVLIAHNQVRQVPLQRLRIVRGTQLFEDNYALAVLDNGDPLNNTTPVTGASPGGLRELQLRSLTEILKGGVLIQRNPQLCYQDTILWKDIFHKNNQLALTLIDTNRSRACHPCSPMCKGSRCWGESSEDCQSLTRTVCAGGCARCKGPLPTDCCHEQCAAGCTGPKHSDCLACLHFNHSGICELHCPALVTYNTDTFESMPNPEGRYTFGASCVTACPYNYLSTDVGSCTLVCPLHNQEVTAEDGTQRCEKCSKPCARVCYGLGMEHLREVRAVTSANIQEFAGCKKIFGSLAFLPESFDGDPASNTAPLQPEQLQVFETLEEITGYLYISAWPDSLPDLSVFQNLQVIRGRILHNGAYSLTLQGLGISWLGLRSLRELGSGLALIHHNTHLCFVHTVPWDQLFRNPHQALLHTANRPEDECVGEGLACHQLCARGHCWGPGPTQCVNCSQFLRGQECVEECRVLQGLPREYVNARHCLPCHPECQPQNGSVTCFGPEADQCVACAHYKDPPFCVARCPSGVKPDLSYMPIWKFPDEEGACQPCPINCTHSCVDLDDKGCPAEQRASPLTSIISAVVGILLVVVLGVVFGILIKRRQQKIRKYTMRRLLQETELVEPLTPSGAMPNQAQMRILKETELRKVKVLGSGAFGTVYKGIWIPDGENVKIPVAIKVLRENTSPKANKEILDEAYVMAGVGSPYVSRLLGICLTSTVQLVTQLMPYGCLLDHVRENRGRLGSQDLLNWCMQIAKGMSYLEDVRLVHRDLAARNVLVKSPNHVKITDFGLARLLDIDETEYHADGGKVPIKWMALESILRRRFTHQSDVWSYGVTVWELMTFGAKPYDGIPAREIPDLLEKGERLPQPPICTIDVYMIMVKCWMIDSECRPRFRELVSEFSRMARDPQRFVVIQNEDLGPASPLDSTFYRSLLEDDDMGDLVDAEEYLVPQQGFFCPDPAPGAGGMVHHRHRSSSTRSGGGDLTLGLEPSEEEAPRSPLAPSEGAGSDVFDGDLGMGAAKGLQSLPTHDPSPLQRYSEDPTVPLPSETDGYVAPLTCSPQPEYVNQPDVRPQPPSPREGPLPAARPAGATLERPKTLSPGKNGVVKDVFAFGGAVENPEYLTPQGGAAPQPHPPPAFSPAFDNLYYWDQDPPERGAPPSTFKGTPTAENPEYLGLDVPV

`COc1ccc(N2CCN(CCCNS(=O)(=O)c3c(C)noc3/C=C/N(C)C)CC2)cc1`: the viability was 99.5% in [1]; 99.5% (inactive) in [3]; 83.1% (inactive) in assay [4]; 92.9% (inactive) in assay [5]; 92.8% in assay [6] (setting [16]); 92.9% in [6] (setting [17]). Also, the results for the viability in [12] and in [13] were 81% (inactive) and 83.7% (inactive), respectively. Besides, the Her2 level in [2] is 94.5% (inactive). For the same compound, the differential viability (reversal) in [6] (H69AR cells + 2 uM doxorubicin) is 0.17% (inactive). Also, the inhibition in assay [7] is -7.33% (inactive); in [8], -4.43% (inactive); in assay [14], 1.67% (inactive). Besides, the growth inhibition was -4.88% (inactive) in assay [9] and 12% (inactive) in [10]. Moreover, in [11], the viability increase was -2.75% (inactive). Besides, the RAM network inhibition in [15] is 7% (inactive).
On to `COc1cc(NC(=O)c2nccnc2C(=O)O)cc(OC)c1`, for which the viability in assay [1] is 98%; in assay [3], 98% (inactive); in assay [4], 95.7% (inactive); in assay [5], 109% (inactive); in [6] (setting [16]) it was 90.6%; in [6] (setting [17]), 109%. Besides, the viability was 96.1% (inactive) in assay [12] and 95% (inactive) in assay [13]. Besides, the Her2 level in assay [2] was 107% (inactive). Also, in [6] (H69AR cells + 2 uM doxorubicin), the differential viability (reversal) is 18.3% (inactive). The inhibition in assay [7] was -7.6% (inactive); in assay [8], -2.3% (inactive); in assay [14] it was 2.17% (inactive). The growth inhibition in assay [9] was -8.21% (inactive); in assay [10], -1.48% (inactive). In addition, in assay [11], the viability increase was -1.6% (inactive). Further, the RAM network inhibition in assay [15] is -0.31% (inactive).
`CN1CCN(C2=C(Cl)C(=O)N(c3cccc(Cl)c3)C2=O)CC1`: the viability in assay [1] was 80.5%; in [3], 80.5% (inactive); in [4], 87.7% (inactive); in assay [5], 85% (inactive); in assay [6] (setting [16]), 80.5%; in [6] (setting [17]) it was 85%. The viability in assay [12] is 96.3% (inactive); in [13], 104% (inactive). In assay [2], the Her2 level was 96.5% (inactive). In addition, the differential viability (reversal) in assay [6] (H69AR cells + 2 uM doxorubicin) was 4.44% (inactive). Besides, the inhibition in assay [7] was 0.26% (inactive); in assay [8], 5.67% (inactive); in assay [14], 0.75% (inactive). Also, the growth inhibition is -16.8% (inactive) in assay [9] and -5.5% (inactive) in [10]. The viability increase in assay [11] is -1.68% (inactive). In addition, the RAM network inhibition in [15] is 2.62% (inactive).
